# Records with an inconclusive call do not appear. Where a call stands in place of a potency, no number is given. Active and inactive are the calls of the source. Unless noted, calls come from the whole dose curve; as a rule, active = well fitted inhibition curve with a large enough effect; inconclusive = small, poorly fitted or top-dose-only effect; inactive = no such curve, though single readings can be large or run the other way.
# Molecular target: Atrial natriuretic peptide receptor 2 (Homo sapiens) (UniProt P20594)
# Sequence (P20594 whole entry, looked up): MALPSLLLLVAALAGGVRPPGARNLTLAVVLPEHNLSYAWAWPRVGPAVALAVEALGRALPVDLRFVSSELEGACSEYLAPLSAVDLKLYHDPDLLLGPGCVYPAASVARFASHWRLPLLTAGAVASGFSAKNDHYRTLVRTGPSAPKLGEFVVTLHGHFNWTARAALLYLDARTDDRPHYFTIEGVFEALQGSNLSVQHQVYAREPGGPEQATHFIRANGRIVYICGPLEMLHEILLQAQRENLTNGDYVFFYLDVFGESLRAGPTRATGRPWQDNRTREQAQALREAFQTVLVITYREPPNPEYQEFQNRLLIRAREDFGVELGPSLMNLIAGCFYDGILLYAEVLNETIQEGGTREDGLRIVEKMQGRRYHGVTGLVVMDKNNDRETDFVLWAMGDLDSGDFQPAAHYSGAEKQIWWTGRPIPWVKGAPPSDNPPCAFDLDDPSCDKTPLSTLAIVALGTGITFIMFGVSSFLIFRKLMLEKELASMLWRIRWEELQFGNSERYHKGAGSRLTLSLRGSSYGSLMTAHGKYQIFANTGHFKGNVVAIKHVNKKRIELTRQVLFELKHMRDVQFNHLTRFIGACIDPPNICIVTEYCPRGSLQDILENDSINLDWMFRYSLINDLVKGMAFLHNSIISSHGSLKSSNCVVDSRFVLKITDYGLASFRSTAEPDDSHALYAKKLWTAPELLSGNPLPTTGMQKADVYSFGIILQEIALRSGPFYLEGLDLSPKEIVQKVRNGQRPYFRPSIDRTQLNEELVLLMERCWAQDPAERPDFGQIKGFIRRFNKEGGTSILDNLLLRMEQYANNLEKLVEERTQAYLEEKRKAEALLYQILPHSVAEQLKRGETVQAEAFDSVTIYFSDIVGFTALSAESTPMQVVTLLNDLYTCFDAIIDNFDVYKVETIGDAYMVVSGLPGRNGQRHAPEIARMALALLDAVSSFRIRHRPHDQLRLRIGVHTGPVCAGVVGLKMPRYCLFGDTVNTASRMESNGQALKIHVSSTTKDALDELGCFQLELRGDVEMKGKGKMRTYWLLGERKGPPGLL
# Assay: Natriuretic polypeptide receptor (hNpr2) antagonism - Pilot subtype selectivity assay (AID 1347050; calls by dose curve; note: potency is the fitted concentration of half-maximal effect)
# Details: NPR2-expressing cells, cGMP antagonist-mode read-out; series mostly up to 38.3 µM
# Method in brief: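 cGMP-sensor HEK293/hNpr2 cells; 2% GloSensor reagent 2 h RT; compounds 30 min; baseline luminescence read; 1 nM hNppC agonist 20 min RT; final luminescence read by CCD camera. Antagonism = reduced post-agonist signal.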
row,SMILES,Potency
1,NCCCS(=O)(=O)O,inactive
2,O=C1O/C(=C/Br)CCC1c1cccc2ccccc12 (centres undefined),11.7 µM (active)
3,C=C[C@H]1CN2CC[C@@H]1C[C@@H]2[C@@H](O)c1ccnc2ccc(OC)cc12,inactive
4,NC(N)=NC(=O)c1nc(Cl)c(N2CCCCCC2)nc1N,inactive

# Tested on: not listed separately
# Assay: NS1 protein of Zika virus - qHTS assay to identify small molecule inhibitors in human HEK 293 cells (AID 1347053); note: nearly all actives have a fitted effect of over 55% in size
# Details: HEK293 ZIKV MR766 infection, NS1 TR-FRET, 24 h; series mostly up to 46.1 µM
# Method in brief: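 Following 20 h seeding, HEK 293 cells took compound, then 1 h later ZIKV MR766 (MOI = 0.5). Incubation ran 24 h at 37 C before TR-FRET detection of NS1; a drop in signal indicates inhibition.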
row,SMILES,Potency
1,CCCCCCCCc1ccc(-c2ccc(C(=O)O)cc2)cc1,inactive
2,Cc1cc(NC(=O)Nc2ccc3c(ccn3C)c2)sn1,inactive
3,COc1ccc2c(c1)CCC1C2CC[C@@]2(C)C1CC[C@@H]2NCCCCCCN1C(=O)CCC1=O (some centres undefined),inactive
4,C[N+](C)(C)CCOP(=O)(O)OP(=O)([O-])OC[C@H]1O[C@@H](n2ccc(N)nc2=O)[C@H](O)[C@@H]1O,inactive
5,CCN(CC)c1ncnc2c1ncn2[C@@H]1O[C@H](COP(=O)(O)OP(=O)(O)C(Br)(Br)P(=O)(O)O)[C@@H](O)[C@H]1O,inactive
6,CC(C)CC(NP(=O)(O)O[C@@H]1O[C@@H](C)[C@H](O)[C@@H](O)[C@H]1O)C(=O)NC(Cc1c[nH]c2ccccc12)C(=O)O (some centres undefined),inactive
7,NO,inactive
8,C=CC(C)=C[C@@]1(C)SC(=O)C(C)=C1O,inactive
9,CNC(=O)[C@H]1O[C@@H](n2cnc3c(NCc4cccc(I)c4)ncnc32)[C@H](O)[C@@H]1O,inactive
10,CCCCCCCC/C=C\CCCCCCCC(=O)NCCO,inactive
11,COC(=O)c1c(C)[nH]c(C)c1C(=O)c1ccccc1Cc1ccccc1,inactive
12,CC(C)NC[C@@H](O)c1ccc(O)c(O)c1,inactive
13,NCCCCCCCCCCN,inactive
14,CC(C)(C=O)Cc1cc(C(C)(C)C)c(O)c(C(C)(C)C)c1,inactive
15,COc1cccc(C(=O)NCCN2CCN(c3ccc(Cl)cc3)CC2)c1,inactive
16,NC(=O)C1=CN(C2OC(COP(=O)(O)OP(=O)(O)OC[C@H]3O[C@@H](n4cnc5c(N)ncnc54)[C@H](OP(=O)(O)O)[C@@H]3O)C(O)C2O)C=CC1 (some centres undefined),inactive
17,C=C[C@@H]1CN2CC[C@@H]1C[C@H]2[C@H](O)c1ccnc2ccc(OC)cc12,inactive
18,COc1cc(SC)ccc1C(=O)N1CCC(Cc2ccccc2)CC1,inactive
19,CC1CN(S(=O)(=O)c2cccc3cnccc23)CCN1 (centres undefined),inactive
20,C[C@@H](CN1CCC(Cc2ccccc2)CC1)[C@@H](O)c1ccc(O)cc1,inactive
21,CC1(C)CCC=[N+]1[O-],inactive
22,OC[C@H]1O[C@@H](n2cnc3c(NC4CCCC4)ncnc32)[C@H](O)[C@@H]1O,inactive
23,COc1cc(C(O)CO)ccc1OS(=O)(=O)O (centres undefined),inactive
24,CC(=O)N[C@H](C(=O)O)C(C)(C)SN=O,inactive
25,CCCCC#Cc1nc(NC)c2ncn([C@@H]3O[C@H](CO)[C@@H](O)[C@H]3O)c2n1,inactive
26,OC[C@H]1O[C@@H](n2cnc3c(NC4CCCCC4)ncnc32)[C@H](O)[C@@H]1O,inactive
27,NCCCS(=O)(=O)O,inactive
28,O=C1/C(=C/c2ccsc2)CC/C1=C\c1cccs1,inactive
29,C=C[C@H]1CN2CC[C@@H]1C[C@@H]2[C@@H](O)c1ccnc2ccc(OC)cc12,inactive
30,NC(N)=NC(=O)c1nc(Cl)c(N2CCCCCC2)nc1N,inactive
